The nature of assay [1]: Confirmation and Secondary Assay for Modulators of Hemoglobin Beta Chain Splicing at IVS2 654 locus (AID 910; active means well fitted curve in the direction sought with a large enough effect; an effect the other way counts as inactive or inconclusive;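 further: HeLa cells stably carrying EGFP split by mutant beta-globin IVS2-654 intron; per-well total GFP intensity by laser scanning cytometry after 2-day treatment; % of control where 0% means no effect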). Put shortly:
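Readout: per-well total peak green fluorescence (488 nm ex, 500–520 nm em) from objects 5–250 µm, reflecting correct splicing of an EGFP-654 reporter. Compounds were applied for 2 days at 37 °C to overnight-plated HeLa EGFP-654 cells; controls were DMSO and 500 nM IVS2-654 PNA.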

Assay [2] is described as follows: Confirmation and Secondary Assay for Modulators of Hemoglobin Beta Chain Splicing at IVS2 705 locus (AID 930; active means well fitted curve in the direction sought with a large enough effect; an effect the other way counts as inactive or inconclusive;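 further: HeLa cells stably expressing the EGFP-705 splicing reporter; GFP fluorescence per well restored by corrected splicing of the IVS2-705 intron in EGFP; % of control where 0% means no effect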). Put shortly:
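Secondary splice-site specificity test uses HeLa expressing CMV-driven EGFP interrupted by IVS2-705; cells were treated 2 days at 37C with 500 nM antisense PNA as positive control.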

Assay [3] is described as follows: qHTS Assay for Lipid Storage Modulators (AID 1519). Further: potency means the concentration at half of the fitted maximal effect. On activity change, negative = inhibition: on the % scale 0 is the no-effect control and ±100 the full control effect. The conditions noted are these: Drosophila S3 cells, BODIPY lipid droplet/cell ratio, laser cytometry, cells loaded with oleic acid; for activity change, negative = inhibition: at 57.5 µM (top of the series). Put shortly: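 Cells seeded at 5,000 per well were treated with compounds over a concentration series and loaded with oleic acid (400 uM, as added). Lipid droplet fluorescence (488 nm excitation, 500-530 nm channel) was read by laser-scanning cytometry and normalized to 20 uM Triacsin C.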
Background: In qHTS, concentration-response curves come from the screen itself.

The nature of assay [4]: Confirmatory qHTS to identify inhibitors of SARS-CoV-2 cell entry (AID 1645844). Further: nearly all actives have a fitted effect of over 45% in size. Further: potency means the concentration at half of the fitted maximal effect. The essentials: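 Luminescence from a luciferase reporter, read 48 hr after pseudotyped-particle addition, gives entry signal, normalised to spike-bearing PP wells and bald PP lacking fusion protein wells. Cells are Expi293F stably expressing human ACE2, compound-pretreated 1 hr.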
A short description of assay [5]: Cytotoxicity counterscreen for inhibitors of SARS-CoV-2 cell entry (AID 1645845). Further: nearly all actives have a fitted effect of over 50% in size. The conditions noted are these: outcome: dose series up to 57.1 µM unless noted. The essentials: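 48 h compound treatment (after 1 h preincubation), HEK293-ACE2 cells, 37 C/5% CO2; ATP luminescence endpoint; normalized to cell wells and media blanks.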
Assay [6] can be described thus: Primary qHTS to identify inhibitors of SARS-CoV-2 cell entry (AID 1645846). Further: nearly all actives have a fitted effect of over 45% in size. Further: potency means the concentration at half of the fitted maximal effect. The conditions noted are these: SARS-CoV-2 pseudovirus cell entry assay, luminescence; activity change, negative = inhibition: at 57.1 µM (top of the series) unless noted. The essentials: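 Using luciferase-reporting pseudoviruses carrying Wuhan-Hu-1 spike, the screen tracks entry into stably ACE2-expressing cells over 48 hr. Activity is expressed relative to spike particles versus particles lacking any fusion protein.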

Assay [7] is described as follows: VSVG counterscreen qHTS to identify inhibitors of SARS-CoV-2 cell entry (AID 1645847). Further: potency means the concentration at half of the fitted maximal effect; nearly all actives have a fitted effect of over 65% in size. Put shortly: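 Entry of VSV-G pseudotyped particles into human ACE2-expressing HEK293 cells was measured by luciferase luminescence 48 h after infection, with compound added 1 h beforehand.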
Assay [8] concerns the target Cytochrome P450 2C9 (Homo sapiens) (UniProt P11712). The assay can be described thus: Cytochrome P450 family 2 subfamily C member 9 (CYP2C9) small molecule antagonists: luciferase biochemical (cell-free) qHTS assay (AID 1645842; active means well fitted curve in the direction sought with a large enough effect in the repeat runs; an effect the other way counts as inactive or inconclusive; further: nearly all actives have a fitted effect of over 55% in size; further: potency means the concentration at half of the fitted maximal effect; on activity change, negative = inhibition: on the % scale 0 is the no-effect control and ±100 the full control effect). Put shortly:
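Luminescence, after 20 min with luciferin detection reagent, reflected CYP2C9 turnover during a 1 h NADPH-driven reaction at 37C. Enzyme-substrate mix contained 0.4% bovine serum albumin and was preincubated with compound 10 min at room temperature.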

Assay [9] concerns the target Cytochrome P450 2D6 (Homo sapiens) (UniProt P10635). The assay can be described thus: Cytochrome P450 family 2 subfamily D member 6 (CYP2D6) small molecule antagonists: luciferase biochemical (cell-free) qHTS assay (AID 1645840; active means well fitted curve in the direction sought with a large enough effect in the repeat runs; an effect the other way counts as inactive or inconclusive; further: nearly all actives have a fitted effect of over 55% in size; further: potency means the concentration at half of the fitted maximal effect; on activity change, negative = inhibition: on the % scale 0 is the no-effect control and ±100 the full control effect). Put shortly: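 P450-Glo luminescent screen: recombinant CYP2D6 enzyme–proluciferin substrate mix preincubated with compound 10 min at room temperature, then NADPH regeneration added for 1 h at room temperature. Detection reagent added for 20 min; luciferin light read as relative luminescence units.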

Assay [10] concerns the target Cytochrome P450 3A4 (Homo sapiens) (UniProt P08684). The assay can be described thus: qHTS Assay for Activators of Cytochrome P450 3A4 (AID 885; active means well fitted curve in the direction sought with a large enough effect; an effect the other way counts as inactive or inconclusive; further: nearly all actives have a fitted effect of over 65% in size). Put shortly:
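Quantitative HTS format: compounds preincubated with 20nM human CYP3A4 and Luciferin-PPXE substrate at KM, reaction started by NADPH regeneration, stopped after 60 min, luciferase luminescence read 20 min later.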

Where [11] appears, read: measured here: cell count channel max response.
Where [12] appears, read: measured here: lipid channel max response.

The structures appear in SMILES notation. Records with an inconclusive call do not appear. The source made the active and inactive calls. Unless noted, the call rests on the fitted dose curve.

Chain of Cytochrome P450 2D6 (Homo sapiens) (P10635 whole entry, looked up): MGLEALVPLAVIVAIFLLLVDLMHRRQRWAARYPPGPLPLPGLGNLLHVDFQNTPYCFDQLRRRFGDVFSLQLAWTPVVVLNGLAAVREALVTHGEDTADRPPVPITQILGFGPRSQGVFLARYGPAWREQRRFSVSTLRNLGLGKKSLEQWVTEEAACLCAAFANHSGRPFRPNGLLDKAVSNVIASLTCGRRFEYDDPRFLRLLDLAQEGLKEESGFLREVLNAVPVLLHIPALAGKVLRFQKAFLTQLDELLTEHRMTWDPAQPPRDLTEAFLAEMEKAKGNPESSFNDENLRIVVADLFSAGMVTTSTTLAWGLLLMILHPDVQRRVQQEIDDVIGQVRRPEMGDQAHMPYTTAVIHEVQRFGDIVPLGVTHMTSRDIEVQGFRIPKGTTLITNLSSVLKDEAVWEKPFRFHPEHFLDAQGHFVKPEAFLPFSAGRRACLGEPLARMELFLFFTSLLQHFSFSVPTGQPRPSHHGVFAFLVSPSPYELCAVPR
Chain of Cytochrome P450 2C9 (Homo sapiens) (P11712 whole entry, looked up): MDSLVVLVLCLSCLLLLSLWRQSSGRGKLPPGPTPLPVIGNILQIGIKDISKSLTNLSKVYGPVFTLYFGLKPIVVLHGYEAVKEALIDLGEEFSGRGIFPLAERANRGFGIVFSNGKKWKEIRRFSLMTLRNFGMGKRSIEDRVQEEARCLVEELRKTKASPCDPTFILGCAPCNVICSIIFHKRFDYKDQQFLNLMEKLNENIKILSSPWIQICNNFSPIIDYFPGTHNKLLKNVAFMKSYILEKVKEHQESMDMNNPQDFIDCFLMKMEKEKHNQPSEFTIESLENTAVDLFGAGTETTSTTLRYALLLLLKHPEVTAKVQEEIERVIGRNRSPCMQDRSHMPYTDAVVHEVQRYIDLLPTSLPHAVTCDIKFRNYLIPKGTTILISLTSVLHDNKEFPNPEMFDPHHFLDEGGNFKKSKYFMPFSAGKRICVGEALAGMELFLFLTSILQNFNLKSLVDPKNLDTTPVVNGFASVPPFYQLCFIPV
Chain of Cytochrome P450 3A4 (Homo sapiens) (P08684 whole entry, looked up): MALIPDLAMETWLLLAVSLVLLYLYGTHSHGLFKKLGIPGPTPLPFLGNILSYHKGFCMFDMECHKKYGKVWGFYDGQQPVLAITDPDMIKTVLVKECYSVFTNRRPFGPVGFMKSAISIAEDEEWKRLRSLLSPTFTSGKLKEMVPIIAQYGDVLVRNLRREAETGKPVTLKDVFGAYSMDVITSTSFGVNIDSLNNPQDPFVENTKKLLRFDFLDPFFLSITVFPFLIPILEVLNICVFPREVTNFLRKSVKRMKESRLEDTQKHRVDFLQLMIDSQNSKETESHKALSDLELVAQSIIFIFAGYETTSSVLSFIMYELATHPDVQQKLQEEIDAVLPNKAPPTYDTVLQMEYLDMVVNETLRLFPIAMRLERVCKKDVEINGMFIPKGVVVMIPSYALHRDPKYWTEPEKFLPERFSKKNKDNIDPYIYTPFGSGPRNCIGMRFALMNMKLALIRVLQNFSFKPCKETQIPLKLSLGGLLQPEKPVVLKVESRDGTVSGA

On to `COc1cc2c(cc1OC)[C@@H]1C(=O)c3ccc4oc(C(C)C)cc4c3OC1CO2` (some centres undefined), for which the Potency entry in assay [1] and in assay [2] was “inactive” in each case. In addition, in assay [3], the Potency is 2.51 µM (active). The figures for the max response in [3] (setting [11]) and in assay [3] (setting [12]) were -28.2% and -80.9%, respectively.

For `C=C1C[C@H]2C=Nc3cc(OCCCOc4cc5c(cc4OC)C(=O)N4CC(=C)C[C@H]4C=N5)c(OC)cc3C(=O)N2C1`, the Potency in [4] was 0.0015 µM (active); in [7] it was 0.0014 µM (active). The Potency entry in assay [5] is “inactive”. Moreover, the activity change, negative = inhibition in [6] is -62%.

In the case of `CCCCNc1ncc(-c2ccc(CN3CCOCC3)cn2)c(NC2CCC(O)CC2)n1` (centres undefined), the Potency in [4] was 1.05 µM (active). For the same molecule, in assay [5], the Potency entry was “inactive”.

In the case of `Cc1cnc(Nc2ccc(F)cc2Cl)nc1-c1c[nH]c(C(=O)NC(CO)c2cccc(Cl)c2)c1` (centres undefined), the Potency in [4] is 3.83 µM (active); in [6] it was 8.91 µM (active); in assay [7], 1.92 µM (active). In assay [5], the Potency entry is “inactive”.

Take `CN1CCc2cc3c(cc2C1O)OCO3` (centres undefined): the Potency result in assay [1] and in assay [2] was “inactive” in each case. In addition, in assay [3], the activity change, negative = inhibition was 7.6% (inactive). Besides, the max response was 9.52% in [3] (setting [11]) and 18.6% in assay [3] (setting [12]).

For the molecule `Cc1ccccc1[C@@H](C(=O)NC1CCCCC1)N(C(=O)Cn1ccnc1C)c1cccc(F)c1`, the Potency result in assay [8] is “inactive”.

With `Nc1ncc(C(=O)NC2CN(C(=O)C3CC3)C2)c2ccc(-c3cccc(F)c3)nc12`, the Potency in assay [4] was 2.71 µM (active). Besides, the Potency result in assay [5] is “inactive”.

Consider `C=CCC1(CC(C)C)C(=O)NC(=O)NC1=O`, for which the Potency result in [9] and in assay [8] was “inactive” each time.

As to `O=c1c(-c2ccc(O)cc2)coc2c([C@@H]3O[C@H](CO)[C@@H](O)[C@H](O)[C@H]3O)c(O)ccc12`, the Potency entry in [4] and in assay [5] was “inactive” throughout. The activity change, negative = inhibition in [6] was -22.1%.

As to `CCN=C1Nc2ccc(Cl)cc2C(C)(c2ccccc2)O1` (centres undefined), the Potency in assay [9] is 10.7 µM (active); in [8], 9.52 µM (active).

As for `COc1ncc(Nc2ncc(C(C)N3CCN(S(C)(=O)=O)CC3)cc2-c2nc(C)nc(N)n2)cc1F` (centres undefined), the Potency in [4] was 1.52 µM (active).

As to `CC(C)(N)Cc1ccccc1`, in assay [8], the Potency entry is “inactive”.

In the case of `C[C@@]12CCC(O)C[C@H]1CCC1C2CC[C@]2(C)C(=O)CCC12` (some centres undefined), the Potency entry in assay [10], in assay [1] and in assay [2] was “inactive” in each case. Moreover, the activity change, negative = inhibition in [3] is 1.65% (inactive). In addition, the max response in [3] (setting [11]) is 7%; in assay [3] (setting [12]), 9.46%.

For the molecule `CC1(C)C(O)CC(O)[C@]2(C)C1CC(O)[C@]1(C)C2CC[C@@]2(C)C(c3ccoc3)CC3OC312` (some centres undefined), the Potency entry in assay [10], in [1] and in [2] was “inactive” throughout. Besides, the activity change, negative = inhibition in assay [3] was -10.5% (inactive). Moreover, the values for the max response in [3] (setting [11]) and in assay [3] (setting [12]) were -11.5% and -19.8%, respectively.

Regarding `O=C(c1ccc(Nc2nc(C3CC3)cn3c(-c4cn[nH]c4)cnc23)c(F)c1)N1CCOCC1`, the Potency in assay [4] was 3.41 µM (active); in assay [7] it was 8.57 µM (active). For the same molecule, in assay [5], the Potency result was “inactive”. The activity change, negative = inhibition in assay [6] is -58.9%.

With `CCN(CC)N(O)N=O`, the Potency result in assay [9] and in assay [8] was “inactive” throughout.

Take `CCc1nc(C(N)=O)c(Nc2ccc(N3CCC(N4CCN(C)CC4)CC3)c(OC)c2)nc1NC1CCOCC1`: the Potency was 3.41 µM (active) in assay [4] and 10 µM (active) in assay [6]. Further, the Potency result in [5] was “inactive”.

With `CCNC(=O)Nc1ccc(-c2nc3c(c(N4CCOC[C@@H]4C)n2)CCN(C2COC2)C3)cc1`, in assay [4], the Potency is 12.1 µM (active).

For the origin of these results see PubChem BioAssay (NCATS).
